# Test results published in PubChem BioAssay (EPA / NIEHS).
# Inconclusive results are not listed. Active and inactive are the calls of the source. Rule for the calls, unless noted: active = hit-call score of the fitted dose curve at least 0.9, where 1 is the maximum; inactive = score below 0.9.
# How the values were obtained:
# [1] = target: Nuclear respiratory factor 1 (Homo sapiens) (UniProt Q16656); experiment: ATG_NRF1_CIS: Attagene CIS-FACTORIAL HepG2 Assay for human Nuclear Respiratory Factor 1 (NRF1) Orphan Gene (AID 2282987); conditions: HepG2 NRF1 cis-element reporter, Attagene multiplex; actives raise or lower the signal
# Procedure, shortened: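 Multiplexed cis-reporter assay, HepG2 cells, 24 h treatment. Total RNA → oligo(dT) RT → PCR with reporter-specific primers → 6-FAM primer extension → HpaI cut → CE. Bidirectional fit vs DMSO.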
# [2] = ATG_NFI_CIS: Attagene CIS-FACTORIAL HepG2 Assay for human Nuclear Factor I (NFI) (AID 2282989); conditions: HepG2 cis-regulatory reporter, NFI response element transcription; actives raise or lower the signal
# Procedure, shortened: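 Multiplexed cis-reporter system in human HepG2 cells reports native TF activity as reporter mRNA induction 24 h post-dose. Fragments labelled with 6-FAM, HpaI-digested and resolved by capillary electrophoresis; activity fitted both directions versus DMSO.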
# [3] = target: Myc proto-oncogene protein (Homo sapiens) (UniProt P01106); experiment: ATG_Myc_CIS: Attagene CIS-FACTORIAL HepG2 Assay for human Myelocytomatosis (Myc) Proto-Oncogene Transcription Factor (AID 2282990); conditions: HepG2, Attagene cis-reporter transcription factor activity; actives raise or lower the signal
# Procedure, shortened: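 Fluorescence intensity of reporter-specific cDNA fragments, separated by capillary electrophoresis, gives the signal. Transfected HepG2 cells carrying cis-promoter reporter constructs are incubated with compound for 24 h; DMSO serves as baseline.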
# [4] = ATG_NF_kB_CIS: Attagene CIS-FACTORIAL HepG2 Assay for human Nuclear Factor Kappa B (NF-kB) (AID 2282991); conditions: HepG2 Attagene cis-factorial NF-kB reporter mRNA; actives raise or lower the signal
# Procedure, shortened: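 Transient MRTU transfection of human HepG2 liver cells → 24 h chemical exposure → total RNA, oligo(dT) RT → PCR, 6-FAM primer extension, HpaI digest 2 h 37 C → CE fragment analysis. Bidirectional fitting, DMSO negative control.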
# [5] = ATG_NRF2_ARE_CIS: Attagene CIS-FACTORIAL HepG2 Assay for human Nuclear Factor Erythroid 2 Related Factor 2 (NFR2) response to Antioxidant Response Elements (ARE) (AID 2282992); conditions: HepG2 Attagene ARE/NRF2 reporter, transcription factor activity; actives raise or lower the signal;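 for AC50: reporter mRNA level measured by RT-PCR and capillary electrophoresis fluorescence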
# Procedure, shortened: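 Endogenous transcription factor activity in human liver HepG2 cells is tracked via a cis-element-driven reporter within a multiplexed set. mRNA induction is read by RT-PCR and capillary electrophoresis after 24 h, with DMSO as baseline.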
# [6] = ATG_Oct_MLP_CIS: Attagene CIS-FACTORIAL HepG2 Assay for human Octamer-Binding Transcription Factor (Oct) (AID 2282993); conditions: HepG2 Attagene cis-factorial Oct reporter, mRNA; actives raise or lower the signal
# Procedure, shortened: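 After 24 h compound exposure, transfected HepG2 cells were lysed for total RNA; reporter-specific cDNA was PCR-amplified, fluorescently labelled and sized by capillary electrophoresis. Bidirectional curve fitting used DMSO as baseline.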
# [7] = target: Cellular tumor antigen p53 (Homo sapiens) (UniProt P04637); experiment: ATG_p53_CIS: Attagene CIS-FACTORIAL HepG2 Assay for human p53 Transcription Factor (AID 2282994); conditions: HepG2 p53 cis-element reporter, Attagene mRNA; actives raise or lower the signal
# Procedure, shortened: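 Steps: transfect HepG2 with multiplexed cis reporter constructs; dose chemicals 24 h; extract RNA, reverse-transcribe, PCR-amplify reporter sequences; FAM-label, HpaI-digest, resolve fragments by CE. Activity fitted both directions relative to DMSO.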
# [8] = target: human Peroxisome Proliferator-activated Receptor delta (PPARd), PPARD (gene 5467) (UniProt Q03181); experiment: ATG_PPARd_TRANS: Attagene TRANS-FACTORIAL HepG2 Assay for human Peroxisome Proliferator-activated Receptor delta (PPARd) (AID 2283002; active = hit-call score of the fitted dose curve at least 0.9, where 1 is the maximum)
# Procedure, shortened: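 Fluorescence from capillary electrophoresis of labelled RT-PCR reporter fragments gives the signal; DMSO sets baseline. Cells: HepG2 transiently carrying GAL4-UAS reporter units plus chimeric nuclear receptor-Gal4 proteins, exposed to chemicals for 24 h.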
# [9] = target: Peroxisome proliferator-activated receptor gamma (Homo sapiens) (UniProt P37231); experiment: ATG_PPARg_TRANS: Attagene TRANS-FACTORIAL HepG2 Assay for human Peroxisome Proliferator-activated Receptor-gamma (PPARg) (AID 2283007; active = hit-call score of the fitted dose curve at least 0.9, where 1 is the maximum)
# Procedure, shortened: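 Transient transfection of HepG2 with GAL4-UAS-driven reporter units; chemical dosing 24 h; total RNA → oligo(dT) RT → PCR with reporter primers → 6-FAM primer extension → HpaI digest 2 h 37 C → capillary electrophoresis. Positive direction vs DMSO.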
# [10] = target: Nuclear receptor subfamily 1 group I member 2 (Homo sapiens) (UniProt O75469); experiment: ATG_PXR_TRANS: Attagene TRANS-FACTORIAL HepG2 Assay for human Pregnane X Receptor (PXR) (AID 2283008; active = hit-call score of the fitted dose curve at least 0.9, where 1 is the maximum)
# Procedure, shortened: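 HepG2 transfected (FuGene 6) with GAL4-UAS reporter units + PXR-Gal4 chimera; dosed 24 h. Total RNA → oligo(dT) RT → PCR → 6-FAM primer extension → HpaI cut → CE. Gain-of-signal vs DMSO.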
# [11] = target: human Retinoic Acid Receptor gamma (RARg), RARG (gene 5916) (UniProt P13631); experiment: ATG_RARg_TRANS: Attagene TRANS-FACTORIAL HepG2 Assay for human Retinoic Acid Receptor gamma (RARg) (AID 2283009; active = hit-call score of the fitted dose curve at least 0.9, where 1 is the maximum)
# Procedure, shortened: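 TRANS format measured activity of exogenous NR-GAL4 fusion (RARg) in transfected HepG2 liver cells after 24 h dosing. Induced reporter RNA was detected by RT-PCR/capillary electrophoresis fluorescence, analysed in the positive direction against DMSO.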
# [12] = target: human Retinoic Acid Receptor beta (RARb), RARB (gene 5915) (UniProt P10826); experiment: ATG_RARb_TRANS: Attagene TRANS-FACTORIAL HepG2 Assay for human Retinoic Acid Receptor beta (AID 2283004; active = hit-call score of the fitted dose curve at least 0.9, where 1 is the maximum)
# Procedure, shortened: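 Induction of reporter mRNA from a chimeric RARb-Gal4 construct was measured by RT-PCR, FAM labelling, HpaI digestion and capillary electrophoresis. Measurements followed 24 h compound treatment of transiently transfected human HepG2 liver cells, with DMSO as baseline.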
# [13] = target: Retinoic acid receptor alpha (Homo sapiens) (UniProt P10276); experiment: ATG_RARa_TRANS: Attagene TRANS-FACTORIAL HepG2 Assay for human Retinoic Acid Receptor alpha (RARa) (AID 2283005; active = hit-call score of the fitted dose curve at least 0.9, where 1 is the maximum)
# Procedure, shortened: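 HepG2 transiently transfected with multiplex GAL4-UAS reporter units including a human RARa–GAL4 chimera; 24 h compound exposure. Reporter mRNA quantified by RT-PCR, 6-FAM labeling and capillary electrophoresis; gain of signal versus DMSO.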
# Sequence of human Peroxisome Proliferator-activated Receptor delta (PPARd), PPARD (gene 5467) (Q03181 whole entry, looked up, the tested form may be a part): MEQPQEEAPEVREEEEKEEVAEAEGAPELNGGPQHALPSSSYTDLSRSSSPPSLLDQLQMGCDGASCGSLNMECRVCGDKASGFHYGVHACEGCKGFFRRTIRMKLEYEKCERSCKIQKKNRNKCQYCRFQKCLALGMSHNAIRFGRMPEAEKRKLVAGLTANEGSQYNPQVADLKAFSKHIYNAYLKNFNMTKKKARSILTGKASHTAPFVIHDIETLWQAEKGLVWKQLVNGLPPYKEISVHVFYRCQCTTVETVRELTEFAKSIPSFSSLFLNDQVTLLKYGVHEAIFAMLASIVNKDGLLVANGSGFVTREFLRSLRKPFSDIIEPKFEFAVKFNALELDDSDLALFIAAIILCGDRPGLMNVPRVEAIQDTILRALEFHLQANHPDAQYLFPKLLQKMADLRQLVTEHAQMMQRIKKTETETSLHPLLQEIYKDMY
# Sequence of Nuclear respiratory factor 1 (Homo sapiens) (Q16656 whole entry, looked up): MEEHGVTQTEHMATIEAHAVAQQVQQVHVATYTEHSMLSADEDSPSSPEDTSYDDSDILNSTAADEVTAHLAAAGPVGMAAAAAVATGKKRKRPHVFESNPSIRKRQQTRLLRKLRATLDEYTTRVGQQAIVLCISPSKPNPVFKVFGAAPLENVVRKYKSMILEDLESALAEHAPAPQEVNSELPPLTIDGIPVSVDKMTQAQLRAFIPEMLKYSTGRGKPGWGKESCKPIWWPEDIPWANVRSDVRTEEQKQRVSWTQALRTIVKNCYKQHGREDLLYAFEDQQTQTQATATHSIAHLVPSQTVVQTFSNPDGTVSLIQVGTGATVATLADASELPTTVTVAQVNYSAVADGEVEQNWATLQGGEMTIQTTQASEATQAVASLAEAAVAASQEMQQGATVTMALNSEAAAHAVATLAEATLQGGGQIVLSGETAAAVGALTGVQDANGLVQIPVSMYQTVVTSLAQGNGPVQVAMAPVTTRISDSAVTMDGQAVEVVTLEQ
# Sequence of human Retinoic Acid Receptor gamma (RARg), RARG (gene 5916) (P13631 whole entry, looked up, the tested form may be a part): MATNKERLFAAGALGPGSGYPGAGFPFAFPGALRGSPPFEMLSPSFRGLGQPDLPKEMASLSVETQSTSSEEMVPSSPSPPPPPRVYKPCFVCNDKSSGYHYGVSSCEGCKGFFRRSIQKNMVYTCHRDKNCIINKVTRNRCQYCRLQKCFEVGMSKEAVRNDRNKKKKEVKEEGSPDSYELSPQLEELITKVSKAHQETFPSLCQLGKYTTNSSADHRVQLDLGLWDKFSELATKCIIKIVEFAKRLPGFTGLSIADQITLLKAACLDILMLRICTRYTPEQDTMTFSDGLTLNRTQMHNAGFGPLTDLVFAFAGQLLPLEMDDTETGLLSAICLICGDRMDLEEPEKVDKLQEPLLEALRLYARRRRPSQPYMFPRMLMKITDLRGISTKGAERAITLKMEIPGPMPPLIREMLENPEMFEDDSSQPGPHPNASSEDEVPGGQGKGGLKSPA
# Sequence of Peroxisome proliferator-activated receptor gamma (Homo sapiens) (P37231 whole entry, looked up, the tested form may be a part): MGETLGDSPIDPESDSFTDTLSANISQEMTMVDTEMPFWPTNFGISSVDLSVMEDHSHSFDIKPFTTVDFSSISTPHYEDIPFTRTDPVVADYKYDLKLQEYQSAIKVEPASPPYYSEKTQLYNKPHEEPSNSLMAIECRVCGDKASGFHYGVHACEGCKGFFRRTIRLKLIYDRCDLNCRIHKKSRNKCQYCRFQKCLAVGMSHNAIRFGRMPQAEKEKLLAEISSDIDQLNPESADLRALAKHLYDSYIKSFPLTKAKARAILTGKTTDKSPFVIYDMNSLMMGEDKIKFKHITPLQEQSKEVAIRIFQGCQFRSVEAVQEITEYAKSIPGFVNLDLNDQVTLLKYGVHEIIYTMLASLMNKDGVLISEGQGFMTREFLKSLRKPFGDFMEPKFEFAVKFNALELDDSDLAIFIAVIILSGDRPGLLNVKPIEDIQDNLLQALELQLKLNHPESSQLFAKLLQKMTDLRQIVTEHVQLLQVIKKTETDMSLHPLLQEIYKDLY
# Sequence of Nuclear receptor subfamily 1 group I member 2 (Homo sapiens) (O75469 whole entry, looked up, the tested form may be a part): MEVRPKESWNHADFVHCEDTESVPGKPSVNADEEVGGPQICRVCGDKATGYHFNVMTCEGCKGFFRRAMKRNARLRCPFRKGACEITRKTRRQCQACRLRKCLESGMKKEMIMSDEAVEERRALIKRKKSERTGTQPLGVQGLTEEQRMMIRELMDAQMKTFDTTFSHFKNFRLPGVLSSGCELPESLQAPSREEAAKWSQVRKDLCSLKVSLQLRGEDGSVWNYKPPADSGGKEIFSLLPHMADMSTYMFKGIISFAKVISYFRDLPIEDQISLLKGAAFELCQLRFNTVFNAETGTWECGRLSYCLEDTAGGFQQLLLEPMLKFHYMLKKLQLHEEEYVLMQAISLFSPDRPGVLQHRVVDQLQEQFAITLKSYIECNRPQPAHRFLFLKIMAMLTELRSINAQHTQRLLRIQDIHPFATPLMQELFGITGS
# Sequence of Myc proto-oncogene protein (Homo sapiens) (P01106 whole entry, looked up, the tested form may be a part): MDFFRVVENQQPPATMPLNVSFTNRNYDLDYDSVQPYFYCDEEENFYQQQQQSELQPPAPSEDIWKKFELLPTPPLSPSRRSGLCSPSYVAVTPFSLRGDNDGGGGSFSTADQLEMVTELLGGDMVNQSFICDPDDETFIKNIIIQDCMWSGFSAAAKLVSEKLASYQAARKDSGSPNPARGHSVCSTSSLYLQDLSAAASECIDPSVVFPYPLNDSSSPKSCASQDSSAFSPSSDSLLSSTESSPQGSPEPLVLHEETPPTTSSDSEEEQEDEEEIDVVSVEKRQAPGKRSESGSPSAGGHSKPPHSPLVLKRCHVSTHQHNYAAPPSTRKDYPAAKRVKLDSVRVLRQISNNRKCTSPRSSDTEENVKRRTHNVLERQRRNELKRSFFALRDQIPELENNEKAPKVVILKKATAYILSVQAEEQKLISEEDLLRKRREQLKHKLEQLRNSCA
# Sequence of human Retinoic Acid Receptor beta (RARb), RARB (gene 5915) (P10826 whole entry, looked up, the tested form may be a part): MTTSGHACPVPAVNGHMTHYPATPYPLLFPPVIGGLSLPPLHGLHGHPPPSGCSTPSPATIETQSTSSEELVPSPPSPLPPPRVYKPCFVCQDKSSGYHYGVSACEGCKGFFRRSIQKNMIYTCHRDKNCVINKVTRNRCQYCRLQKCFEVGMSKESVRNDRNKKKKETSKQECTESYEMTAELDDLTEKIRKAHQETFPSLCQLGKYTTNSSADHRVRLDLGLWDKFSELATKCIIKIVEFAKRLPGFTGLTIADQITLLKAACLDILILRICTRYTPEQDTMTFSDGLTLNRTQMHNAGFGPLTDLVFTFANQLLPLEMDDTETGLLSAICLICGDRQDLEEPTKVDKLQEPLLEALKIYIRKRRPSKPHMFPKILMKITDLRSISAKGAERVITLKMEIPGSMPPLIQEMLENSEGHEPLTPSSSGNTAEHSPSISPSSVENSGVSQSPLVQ
# Sequence of Cellular tumor antigen p53 (Homo sapiens) (P04637 whole entry, looked up, the tested form may be a part): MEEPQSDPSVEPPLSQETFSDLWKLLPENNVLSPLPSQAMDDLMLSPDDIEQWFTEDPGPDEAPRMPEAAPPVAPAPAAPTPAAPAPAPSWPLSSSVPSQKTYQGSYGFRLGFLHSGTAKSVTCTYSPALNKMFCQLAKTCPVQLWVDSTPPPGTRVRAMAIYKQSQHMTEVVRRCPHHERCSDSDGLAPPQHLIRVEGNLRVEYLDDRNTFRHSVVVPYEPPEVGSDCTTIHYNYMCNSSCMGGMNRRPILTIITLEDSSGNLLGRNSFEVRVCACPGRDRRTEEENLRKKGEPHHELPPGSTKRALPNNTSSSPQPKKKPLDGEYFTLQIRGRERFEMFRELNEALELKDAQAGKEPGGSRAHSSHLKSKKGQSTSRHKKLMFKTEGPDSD
# Sequence of Retinoic acid receptor alpha (Homo sapiens) (P10276 whole entry, looked up, the tested form may be a part): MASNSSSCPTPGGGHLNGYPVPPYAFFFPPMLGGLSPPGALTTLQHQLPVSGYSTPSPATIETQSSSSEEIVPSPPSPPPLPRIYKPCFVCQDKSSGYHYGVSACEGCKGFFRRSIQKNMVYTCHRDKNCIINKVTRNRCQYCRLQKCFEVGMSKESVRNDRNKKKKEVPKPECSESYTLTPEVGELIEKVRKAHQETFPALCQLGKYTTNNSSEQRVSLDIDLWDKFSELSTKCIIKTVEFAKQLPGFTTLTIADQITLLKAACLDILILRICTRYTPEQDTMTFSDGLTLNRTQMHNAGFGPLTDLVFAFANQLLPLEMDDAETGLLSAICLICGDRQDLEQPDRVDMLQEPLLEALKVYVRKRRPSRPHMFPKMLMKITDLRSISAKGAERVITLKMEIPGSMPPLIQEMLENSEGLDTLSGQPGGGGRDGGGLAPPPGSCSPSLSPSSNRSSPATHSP
Structure (SMILES),outcome [1],outcome [2],outcome [3],outcome [4],outcome [5],outcome [6],outcome [7],outcome [8],outcome [9],outcome [10],AC50 [5],AC50 [10],outcome [11],outcome [12],outcome [13],AC50 [9]
CCOC(=O)C1CC(=O)C(=C(O)C2CC2)C(=O)C1 (centres undefined),inactive,inactive,inactive,inactive,inactive,inactive,inactive,inactive,inactive,inactive,,,,,,
CCCCCCCCCc1ccc(OCCO)cc1,inactive,inactive,inactive,inactive,,inactive,inactive,inactive,inactive,,5.92 µM (active),0.732 µM (active),inactive,,,
CC(C)(C)c1cc(CCC(=O)OCC(COC(=O)CCc2cc(C(C)(C)C)c(O)c(C(C)(C)C)c2)(COC(=O)CCc2cc(C(C)(C)C)c(O)c(C(C)(C)C)c2)COC(=O)CCc2cc(C(C)(C)C)c(O)c(C(C)(C)C)c2)cc(C(C)(C)C)c1O,inactive,inactive,inactive,inactive,inactive,inactive,,inactive,,,,,,,,
O=c1[nH]cccc1O,inactive,inactive,inactive,inactive,inactive,inactive,inactive,,inactive,,,,inactive,inactive,inactive,
Brc1ccccn1,inactive,inactive,inactive,inactive,inactive,inactive,inactive,,inactive,inactive,,,,inactive,,
CCOC(OCC)OCC,inactive,inactive,inactive,inactive,inactive,inactive,inactive,inactive,inactive,,,,,,inactive,
Nc1c(Br)cc([N+](=O)[O-])cc1Br,inactive,inactive,inactive,inactive,,inactive,inactive,inactive,inactive,,27.4 µM (active),26.8 µM (active),inactive,,,
CCCCC(CC)COC(=O)c1ccc(N(C)C)cc1 (centres undefined),inactive,inactive,inactive,inactive,,inactive,inactive,inactive,,,27.4 µM (active),27.2 µM (active),,,,30.3 µM (active)
CCc1ccc(C)nc1,inactive,inactive,inactive,inactive,inactive,inactive,inactive,,inactive,,,,,,inactive,
O=C(c1ccccc1)c1ccc(Cl)cc1,inactive,inactive,inactive,inactive,,inactive,inactive,inactive,,,132 µM (active),37.1 µM (active),,,,51.6 µM (active)
O=c1cccc[nH]1,inactive,inactive,inactive,inactive,inactive,inactive,inactive,,inactive,,,,,inactive,inactive,
